PubChem BioAssay AID1962 (The Scripps Research Institute Molecular Screening Center, 2009)
Among all 300,000 compounds or so, about 2,500 (0.83%) were called active. This is one part of a sample in which actives are shown more often than they occur. A number with no mark means an inactive call.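 How the source made its calls: active means inhibition above the mean of all tested compounds plus 3 SD, set per screening campaign (cut at about 24% in these data); inactive means the rest.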

Tested on: tRNA 2'-phosphotransferase TPT1 (Candida albicans SC5314)
Assay: tRNA 2'-phosphotransferase blockers, C. albicans – biochemical, fluorescence polarization, primary screen (AID 1962);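 further: plate controls were DMSO alone for no effect and ferristatin control at 100 nM for full effect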
Conditions: recombinant caTPT1, FP RNA substrate dephosphorylation; at 5 µM; active compounds read high

| Compound | inhibition |
| --- | --- |
| CC(=O)N1c2ccccc2N(Cc2ccc([N+](=O)[O-])cc2)C(=O)C1(C)C | 9.11% |
| C=CCn1c(SCc2cccc(F)c2)nc2cc(C(=O)N3CCC(C(N)=O)CC3)ccc2c1=O | -3.32% |
| COc1ccc(/C=N/NC(=O)c2cc(-c3cccc(C)c3)nc3ccccc23)cc1O | -4.75% |
| CCOc1ccc(-n2cnnn2)cc1S(=O)(=O)N1CCC(C)CC1C (stereo not given) | 3.77% |
| CCC(C)(C)c1ccc(Oc2ccc(NC(=O)COC(=O)C3=COCCO3)cc2)cc1 | 0.08% |
| CCCNC(=S)N1CCC(NC(=O)c2ccc(OC)cc2)CC1 | 3.14% |
| Cc1ccc(NC(=O)Nc2nnc(-c3ccncc3)s2)cc1 | -0.82% |
| Cc1cc(/C=C2\SC(=O)N(C)C2=O)c(C)n1-c1cccc(C(=O)O)c1 | -0.06% |
| COc1ccccc1C(=O)NCCC(=O)NCC(c1ccco1)N1CCCCC1 (stereo not given) | 1.82% |
| CCOC(=O)c1c(NC(=S)NC)sc2c1CCCC2 | -1.5% |
| O=C1Nc2ccccc2/C1=C/c1ccnc2ccccc12 | -1.13% |
| COc1cc2c(cc1O)[C@H](Cc1ccc(Oc3cc(C[C@@H]4NCCc5cc(OC)c(O)cc54)ccc3O)cc1)NCC2 | 30% (active) |
| CN(C)C1=NC[C@H](Cc2ccccc2)N1CCc1ccc(F)cc1 | -4.71% |
| CCN1/C(=C/c2ccc3ccc(C)cc3[n+]2CC)Sc2ccccc21 | 49.5% (active) |
| CC(=O)Oc1ccc(N(C(C)=O)S(=O)(=O)c2ccc3ccccc3c2)cc1Br | -2.05% |
| Cc1sc2nc(COC(=O)C(NC(=O)c3ccc(Cl)cc3Cl)C(C)C)[nH]c(=O)c2c1C (stereo not given) | 33.1% (active) |
| O=C(NC1CCCCC1)C1CCCN(S(=O)(=O)c2ccc(Br)s2)C1 (stereo not given) | -22.4% |
| CCOC(=O)c1c(CC(C)C)csc1/N=C/C1=C(O)CCCC1=O | 98.3% (active) |
| CC1CCN(C(=O)c2ccc(CSc3ccc(Cl)cc3)cc2)CC1 | -4.05% |
| COc1cc(=O)[nH]c(=O)n1C(=O)Cc1ccccc1 | 1.99% |
| CC(C)CN1CCNC(=O)C1CC(=O)N(C)CC1CCOCC1 (stereo not given) | -5.14% |
| COC(=O)C1=C(N)Oc2c(oc(CO)cc2=O)C1c1c(F)cccc1Cl (stereo not given) | -1.2% |
| COc1ccc(C(=O)NC(C)c2nccs2)cc1OC1CCN(C(C)C)CC1 (stereo not given) | 1.11% |

| Compound | inhibition |
| --- | --- |
| Cc1ccc(Nc2ccccc2N)cc1 | 38.5% (active) |
| COc1ccc(CCNS(=O)(=O)c2cccc3cccnc23)cc1OC | 1.77% |
| CN1C(=O)/C(=C/C=C2\SCCN2C)OC1=S | 124% (active) |
| O=[N+]([O-])c1ccc(N=Cc2c(O)ccc3ccccc23)cc1 | 3.33% |
| CCC(=C/c1sc2ccc3ccccc3c2[n+]1C)/C=C1\Sc2ccc3ccccc3c2N1C | 92% (active) |
| Cc1cccc(NC(=O)c2cccc(S(=O)(=O)N3CCCC3)c2)n1 | -1.41% |
| O=S(=O)(c1cccc(Cn2nnc(-c3ccc(F)cc3)n2)c1)N1CCOCC1 | 0.07% |
| COC(=O)c1ccc(Sc2ccc(F)cc2)c(N)c1 | 1.95% |
| COc1ccc(/C=C2\SC(=S)N(CCC(=O)Nc3cccc(C(=O)O)c3)C2=O)cc1OC | 1.59% |
| COc1cccc(C2CC(c3cccs3)=NN2C(=O)CSC2=NCCS2)c1OC (stereo not given) | -2.93% |
| Cc1cccc[n+]1CC(=O)c1ccccc1 | -3.95% |
| CCN1C(=O)/C(=c2\s/c(=C3\Sc4ccccc4N3C)c(=O)n2C)N(C)C1=S | -1.53% |
| CCOC(=O)C(C)N(c1ccccc1Cl)S(C)(=O)=O (stereo not given) | 0.94% |
| COc1cc(/C=N/Nc2nc3ccccc3s2)ccc1O | -1.42% |
| CCC1CCCCN1C(=S)Nc1ccc(C(C)=O)cc1 (stereo not given) | -0.24% |
| Cc1cc(-c2ccc(S(=O)(=O)N3CCc4ccccc4C3)s2)on1 | -0.99% |
| COc1ccc(Nc2ccc([N+](=O)[O-])cn2)cn1 | -14.7% |
| CCOc1ccc(OCc2ccc(C(=O)Nc3cccc(C)n3)o2)cc1 | -2.96% |
| Cc1cc(C)n(CCC(=O)N2CCN(S(=O)(=O)c3ccc(C)c(C)c3)CC2)n1 | -1.67% |
| CC(N=Cc1nc(-c2ccccc2)oc1O)c1ccccc1 (stereo not given) | 2.4% |
| COc1cc(/C=C(\C#N)c2nc3ccccc3[nH]2)ccc1O | 96.4% (active) |
| COc1ccc(CNC(=O)CCN2C(=O)c3ccccc3C2=O)cc1 | -3.69% |
| Cc1cccc(C2=N/C(=C/c3cccs3)C(=O)O2)c1 | -1.73% |

| Compound | inhibition |
| --- | --- |
| COC(=O)Cn1cnc2scc(-c3ccc(C)c(C)c3)c2c1=O | 1.3% |
| CCN(CC)CCNc1nc(-c2ccc(OC(F)F)cc2)c(C)s1 | -0.49% |
| CCN1CCN(C(=O)N[C@@H](C(=O)N[C@@H]2C(=O)N3C(C(=O)O)=C(CSc4nnnn4C)CS[C@H]23)c2ccc(O)cc2)C(=O)C1=O | -2.09% |
| CC(C)CCN1NC2(CCC(C)CC2)NC1=S (stereo not given) | 2.43% |
| CCOC(=O)/C(C#N)=C/c1ccc(N2CCN(Cc3ccccc3)CC2)cc1 | 48% (active) |
| Cc1ccc(Oc2nc3ccccc3n3c(C)nnc23)cc1 | -2.63% |
| O=[N+]([O-])c1cccc(/C=N/Nc2ncc(Br)cn2)c1 | 0.84% |
| Cc1ccc(N2CCN(C(=O)c3cccs3)CC2)c(C)c1 | -2.58% |
| Cc1cc(/C=C2/SC(=O)N(CC(=O)N3CCCC3)C2=O)c(C)n1C | -4.95% |
| COc1ccc(CC2c3cc(OC)c(OC)cc3CC[N+]2(C)CCC(=O)OCCCCCOC(=O)CC[N+]2(C)CCc3cc(OC)c(OC)cc3C2Cc2ccc(OC)c(OC)c2)cc1OC (stereo not given) | 0% |
| CCN(CC)c1ccc(/C=N/Nc2nc(C)cc(C)n2)c(O)c1 | 25.2% (active) |
| CCCCNc1ccc(C(=O)Nc2cccc(C)n2)cc1[N+](=O)[O-] | 3.18% |
| N#C/C(C(=O)N1CCOCC1)=C1/SC(Cc2ccc(F)cc2)C(=O)N1c1ccccc1 (stereo not given) | 19.8% |
| O=C1NC(=O)C2C1C(c1ccc([N+](=O)[O-])cc1)=NN2Cc1ccccc1 (stereo not given) | 32.4% (active) |
| O=C1OC(/C=C/c2ccccc2)=NC/1=C/c1ccco1 | 1.61% |
| COc1ccc(/C=C(\C#N)C(=O)ONC2=NCCCCC2)cc1 | 0.43% |
| O=C(O)CCCC(=O)Nc1ccc(Oc2cccc(C(F)(F)F)c2)nc1 | -1.11% |
| N#C/C(=C(/O)COC(=O)COc1ccc(Cl)cc1)c1nc2ccccc2[nH]1 | 35% (active) |
| CC(=O)Nc1ccc(S(=O)(=O)NCC(=O)OCc2cc(=O)oc3ccc4ccccc4c23)cc1 | 2.61% |
| Cc1c(CC(=O)N2CCN(C(=O)C3COc4ccccc4O3)CC2)c(=O)oc2c(O)c(O)ccc12 (stereo not given) | 51% (active) |
| N#C/C(=C/c1ccc(N2CCOCC2)o1)C(=O)N1CCOCC1 | 158% (active) |
| O=S(=O)(c1cccc(-c2nnc(SC(F)F)n2-c2ccccc2)c1)N1CCCCC1 | -5.49% |
| CCOc1cc(-c2noc(CCCC(=O)NC3CCCCC3)n2)ccc1OC | 3.27% |

| Compound | inhibition |
| --- | --- |
| COCC(=O)Nc1c(I)c(C(=O)NCC(O)CO)c(I)c(C(=O)N(C)CC(O)CO)c1I (stereo not given) | 1.86% |
| Cc1cc(C)nc(N/N=C/c2ccncc2)n1 | 3.38% |
| Cc1ccc([C@@H]2CC=C(C(=O)O)[C@H](c3cccc(Cl)c3)N2S(=O)(=O)c2ccc(C)cc2)cc1 | -3.07% |
| O=C(Cc1c[nH]c2ccccc12)OCCOC(=O)Cc1c[nH]c2ccccc12 | 0.4% |
| Cc1ccc(Nc2nc(C)cc(C)c2C(N)=O)cc1 | -2.11% |
| COCCn1cnc2c1c(=O)n(CC(=O)NN)c(=O)n2Cc1ccccc1 | -3.43% |
| COc1ccc(-c2nn(-c3ccccc3)cc2/C=C2/SC(=S)N(CCCC(=O)O)C2=O)c(C)c1 | 1.54% |
| C#CCOCCOCCOCCNc1nc(N2CCN(C(=O)CCCCCCCCCCNC(=O)[C@H]([C@@H](C)CC)n3cc(CCCCN=C(N)N)nn3)CC2)nc(N2CCN(C(=O)CCCCCCCCCCNC(=O)[C@H](CO)n3cc(CCCSC)nn3)CC2)n1 | -0.55% |
| O=C(NNc1c2ccccc2nc2ccccc12)c1cc2ccccc2cc1O | 25.8% (active) |
| CN1CCN(Cc2c(O)ccc3c2oc(=O)c2ccccc23)CC1 | -1.97% |
| N#C/C(=C(/O)COc1cccc2ccccc12)c1nc2ccccc2[nH]1 | 14.7% |
| O=C(NCCS(=O)(=O)N1CCN(c2ccc(F)cc2)CC1)c1ccc2c(c1)OCO2 | -1.22% |
| O=C(O)c1ccc(/C=C2\SC(=S)N(NC(=O)c3ccc(Br)cc3)C2=O)cc1 | 5.29% |
| C/[N+]([O-])=C\c1ccc([N+](=O)[O-])o1 | -5.74% |
| CN1C(=O)CC(c2ccccc2)C1=O (stereo not given) | -3.97% |
| C[n+]1ccc(/C=C/c2c[nH]c3ccccc23)cc1 | 56% (active) |
| CC(C)(C)NC(=O)COC(=O)c1cc(Cl)ccc1[N+](=O)[O-] | -0.54% |
| COc1ccc(C(=O)NC2CC2)cc1OC1CCN(Cc2ccc(SC)cc2)CC1 | -0.85% |
| CC(C)(C)C1C/C(=C/c2ccco2)C(=O)/C(=C/c2ccco2)C1 (stereo not given) | 71.8% (active) |
| COCCCn1c(SCc2cccc(OC)c2)nc2cc(OC)c(OC)cc2c1=N | -1.89% |
| Cn1cc[n+](C)c1COc1ccc(C=O)cc1 | -0.82% |
